Measurements published in PubChem BioAssay (EPA / NIEHS).
Calls of active or inactive are those of the source. The calls were made as follows: active = hit-call score of the fitted dose curve at least 0.9, where 1 is the maximum; inactive = score below 0.9.

Molecular target: Estrogen receptor (Homo sapiens) (UniProt P03372)
Assay: CCTE_Deisenroth_AIME_384WELL_LUC_Shift: CCTE's 384-well Estrogen Receptor Transactivation Assay with AIME metabolic competence data shift (ERTA luciferase; difference in metabolism positive and negative), Deisenroth Lab (AID 2284041);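 also: shift is response with S9 minus without S9 so positive means metabolism raised ER signal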
Procedure: CCTE_Deisenroth_AIME_384WELL (AIME metabolism assay) is a cell-based, single-readout assay that uses VM7Luc4E2, a human mammary gland/breast cell line, with measurements taken at 24 hour after chemical dosing in a 384-well plate.CCTE_Deisenroth_AIME_384WELL_LUC_Shift is one of two analysis components calculated from the CCTE_Deisenroth_AIME_384WELL assay. […] AIME is optimized to impart phase I hepatic metabolism using phenobarbital/beta-naphthoflavone induced hepatic S9 from male Sprague Dawley rats. Parent chemicals are incubated for 2 hours in the AIME assay prior to transfer to the VM7Luc ERTA assay plate. […] The metabolic curve shift response is defined as the pairwise difference between the positive (AEID 2488) and negative (AEID 2490) normalized response values at each concentration for a given chemical across replicate experiments. The pairwise differences form the basis for a concentration-response curve. Standard curve fit analysis identfiied chemicals where the calculated shift was greater than the shift-derived baseline cutoff. A positive hit designation in this endpoint indicates a significant shift trend in the positive direction for bioactivation.
The AIME procedure consists of a preparative "pre-stamping" step using a barium chloride/poly-L-lysine (PLL) solution followed by "stamping" the lid in alginate-hepatic S9 (metabolism positive) or alginate-water (metabolism negative) to form microspheres. Once stamping is completed, the AIME lids are placed in duplicate microplates (metabolism positive or negative) containing chemical solutions and incubated for two hours to facilitate metabolic reactions. The conditioned medium, containing parent chemical or metabolites, is then transferred to the cell-based VM7Luc Estrogen Receptor Transactivation Assay (ERTA) for 24 hours. A typical experimental design tests a 10-point concentration series (0.002 - 200 uM) for 8 compounds (96-well format)1 or 32 compounds (384-well format)2 in single technical replicate. AIME assay controls include trans-stilbene (bioactivated control) and ethylparaben (bioinactivated control). ERTA assay plate controls include 17-beta estradiol (positive control) and DMSO (solvent control). Experiments typically comprise a minimum of four experimental replicates (n=4).

Estrogen receptor (Homo sapiens), sequence (P03372 whole entry, looked up): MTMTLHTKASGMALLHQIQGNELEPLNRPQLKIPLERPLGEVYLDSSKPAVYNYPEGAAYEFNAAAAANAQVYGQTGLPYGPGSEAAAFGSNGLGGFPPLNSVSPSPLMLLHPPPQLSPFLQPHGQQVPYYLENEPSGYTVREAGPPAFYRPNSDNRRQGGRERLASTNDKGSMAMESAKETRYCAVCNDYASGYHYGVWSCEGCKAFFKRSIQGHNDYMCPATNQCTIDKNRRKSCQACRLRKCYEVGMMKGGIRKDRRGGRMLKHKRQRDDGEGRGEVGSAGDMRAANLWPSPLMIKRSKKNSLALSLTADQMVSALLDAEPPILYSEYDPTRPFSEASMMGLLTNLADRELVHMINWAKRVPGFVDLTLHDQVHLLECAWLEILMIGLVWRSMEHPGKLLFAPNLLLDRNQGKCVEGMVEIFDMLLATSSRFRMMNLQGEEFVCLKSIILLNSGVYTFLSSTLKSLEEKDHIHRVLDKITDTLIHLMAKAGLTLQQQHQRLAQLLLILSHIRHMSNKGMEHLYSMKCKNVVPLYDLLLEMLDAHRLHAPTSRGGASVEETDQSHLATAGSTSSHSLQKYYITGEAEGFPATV

Which outcome does the source give for CCCCCCCCCC=CCC1CC(=O)OC1=O (stereo unspecified) here?
Its outcome is “inactive”.

With COc1cc([N+](=O)[O-])ccc1N as the compound, how does the outcome read?
Its outcome is “inactive”.

For CCCCc1ccc2ccccc2c1S(=O)(=O)O, which outcome is on record?
Its outcome is “inactive”.

System: not listed separately
Assay: CCTE_Shafer_MEA_dev_burst_rate: CCTE's Neural Network Formation Assay for Burst Rate, Shafer Lab (AID 2284042);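 as to AC50: potency for loss of burst rate below DMSO control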
Procedure, shortened: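 Exposure ran continuously over 12 days of network development in rat cortical cultures, with compound refreshed during full media changes on DIV 5 and 9. Single-electrode bursts per recording time, well-mean over active electrodes, trapezoidal AUC across days 5–12, fitted downward relative to DMSO.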

For O=C1NS(=O)(=O)c2ccccc21, which outcome is on record?
Its outcome is “inactive”.

For OCC(F)(F)C(F)(F)C(F)(F)C(F)(F)C(F)(F)C(F)(F)C(F)(F)C(F)(F)C(F)(F)C(F)(F)C(F)(F)F, which outcome is on record?
The outcome was “inactive”.

Which AC50 does the source give for Nc1ccn([C@@H]2O[C@H](CO)[C@@H](O)C2O)c(=O)n1 (stereo partly specified) here?
The AC50 was 314 nM (active).

For O=C(F)C(F)(F)C(F)(F)C(F)(F)C(=O)F, which outcome is on record?
Its outcome is “inactive”.

For O=CC(F)(F)C(F)(F)C(F)(F)C(F)F, which outcome is on record?
The outcome was “inactive”.

For CC(C)c1c(C(=O)Nc2ccccc2)c(-c2ccccc2)c(-c2ccc(F)cc2)n1CC[C@@H](O)C[C@@H](O)CC(=O)O, which AC50 is on record?
Its AC50 is 8.94 nM (active).

With O=C(F)C(F)(F)C(F)(F)C(F)(F)C(F)F as the compound, how does the outcome read?
Its outcome is “inactive”.

For O=C(CC(=O)C(F)(F)C(F)(F)C(F)(F)F)c1cccs1, which outcome is on record?
Its outcome is “inactive”.

For CC(=O)Nc1ccc(O)cc1, which outcome is on record?
The outcome was “inactive”.

For O=C(CCCN1CCC(O)(c2ccc(Cl)cc2)CC1)c1ccc(F)cc1, which AC50 is on record?
Its AC50 is 531 nM (active).

With O=P(O)(O)CCC(F)(F)C(F)(F)C(F)(F)C(F)(F)C(F)(F)C(F)(F)C(F)(F)C(F)(F)F as the compound, how does the outcome read?
The outcome was “inactive”.

With COC(=O)C(F)(F)C(F)(F)C(F)(F)F as the compound, how does the outcome read?
The outcome was “inactive”.

For C=CC(F)(F)C(F)(F)C(F)(F)C(F)(F)F, which outcome is on record?
Its outcome is “inactive”.
